High-throughput results: PubChem BioAssay, National Center for Advancing Translational Sciences (NCATS)
Compounds with a hit are over-represented: about 10% of the library has one in this group of screens.
RORg inh = blocks mouse ROR gamma transcriptional activity; Drosophila S2 Gal4-RORgamma UAS-luciferase reporter, 20 h; Potency, µM (top dose mostly 53.6 µM), most hits filed as inhibitors; 310,000 tested, 5.4% active; AID 2551; further: nearly all actives have a fitted effect of over 60% in size
Target sequence (P51450 whole entry, looked up, the tested form may be a part): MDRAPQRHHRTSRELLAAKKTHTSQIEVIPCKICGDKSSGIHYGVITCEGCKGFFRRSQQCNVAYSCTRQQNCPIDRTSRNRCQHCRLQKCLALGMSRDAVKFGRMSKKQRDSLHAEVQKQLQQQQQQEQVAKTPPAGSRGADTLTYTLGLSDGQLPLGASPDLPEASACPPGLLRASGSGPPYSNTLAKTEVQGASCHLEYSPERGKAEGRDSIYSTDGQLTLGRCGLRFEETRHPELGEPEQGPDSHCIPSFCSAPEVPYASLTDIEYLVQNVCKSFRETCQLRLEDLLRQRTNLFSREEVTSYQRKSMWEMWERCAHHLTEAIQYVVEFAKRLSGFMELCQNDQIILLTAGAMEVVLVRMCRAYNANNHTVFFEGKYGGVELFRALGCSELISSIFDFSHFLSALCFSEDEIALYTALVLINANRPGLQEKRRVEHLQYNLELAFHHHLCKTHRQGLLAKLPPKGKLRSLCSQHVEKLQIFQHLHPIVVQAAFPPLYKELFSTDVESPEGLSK
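Stable Schneider cell line, Gal4 DNA-binding domain fused to ROR gamma, UAS-luciferase. Cmpd 1 hr RT → CuSO4 700 uM final → 20 hr RT → luciferase reagent 10 min → luminescence.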
ELG1 repair inh = blocks ELG1-dependent DNA repair in HEK293T cells | AID 504467 | 330,000 tested, 2.3% active | Potency, µM (highest dose often 46.1 µM), actives largely listed as inhibitors | HEK293T ELG1-luciferase reporter, luminescence, 16 h; DNA damage induced by 5-fluorouridine; further: nearly all actives have a fitted effect of over 55% in size
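Luminescence from the luciferase reporter, measured 30 min after ONE-Glo reagent at room temperature, was the read-out. Beforehand, 2,000 cells per well were exposed for 16 hr at 37 °C to 5-fluorouridine together with compound or vehicle.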
MCF10A rereplic = DNA re-replication induction in MCF 10a cells; Potency, µM (highest dose often 46.1 µM), hits mostly activators; MCF 10A DNA re-replication, Hoechst nuclear intensity, 48 h; 350,000 tested, 2.9% active; further: nearly all actives have a fitted effect of over 50% in size
SW480 rereplic = inducers of DNA re-replication in SW480 colon cancer cells; SW480 DNA re-replication, Hoechst DNA content imaging, 48 h; Potency, µM (titrated, usually from 46.1 µM), most hits filed as activators; 340,000 tested, 1.8% active; AID 624297; further: nearly all actives have a fitted effect of over 55% in size
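DNA re-replication was detected as more nuclei of elevated Hoechst intensity after 48 hr exposure to compound (23 nL pinned per well of 250 cells).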
VP16 counter = inhibits Gal4-VP16 luciferase reporter, ROR gamma counter-screen. Drosophila S2 Gal4-VP16 UAS-luciferase, luminescence, 20 h. Potency, µM (top dose mostly 53.6 µM), most hits filed as inhibitors. 310,000 tested, 3.5% active;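 further: Gal4-VP16 expression switched on by copper sulfate through the metallothionein promoter; nearly all actives have a fitted effect of over 50% in size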
Large screens that a line does not name were inactive. The call rests on the fitted dose curve; in most records, active means well fitted curve in the direction sought with a large enough effect; inconclusive means small, poorly fitted or top-dose-only effect, or another doubt; inactive means no such curve, though single readings can be large; an effect the other way counts as inactive or inconclusive.

N=c1c2c(-c3ccccc3)c(-c3ccccc3)n(Cc3ccco3)c2ncn1CCO	MCF10A rereplic 10µM
COc1ccc(-c2cc(C(=O)NCc3ccco3)c3ccccc3n2)cc1OC	MCF10A rereplic inconclusive (no result: RORg inh, ELG1 repair inh, VP16 counter)
CC(C)(C)C(=O)Nc1ccc(C(=O)Nc2cccc(Oc3ccc(C(=O)O)c(C(=O)O)c3)c2)cc1	RORg inh inconclusive, VP16 counter 11µM
Cn1c(=O)c2c(nc(NCC3CCCO3)n2Cc2ccccc2)n(C)c1=O (centres undefined)	RORg inh inconclusive
CCOC(=O)CNC(=S)N(Cc1ccccc1)Cc1cccnc1	none
CC(O)C(NS(=O)(=O)c1ccc(Cl)cc1)C(=O)OCC(=O)c1ccc2c(c1)NC(=O)CO2 (centres undefined)	none (no result: RORg inh, ELG1 repair inh, VP16 counter)
S=c1[nH]nc(CSCCOc2ccc(Cl)cc2Cl)o1	RORg inh 4µM, VP16 counter 3.2µM
CC(=O)NC(=C(Cl)Cl)S(=O)(=O)c1ccccc1	RORg inh 13µM, ELG1 repair inh inconclusive, MCF10A rereplic 13µM, SW480 rereplic 12µM, VP16 counter inconclusive
O=C(NC(=S)Nc1ccc(N2CCOCC2)cc1)c1cncc(Br)c1	RORg inh 5µM, ELG1 repair inh inconclusive, VP16 counter 8.9µM
COc1ccc(/C=C/C(=O)NC(=S)NNC(=O)c2c(-c3ccccc3)noc2C)cc1	RORg inh 3.2µM, VP16 counter 5µM
Cc1occc1C(=O)N/N=C/c1ccccn1	RORg inh 10µM
CC1(C)CC(NC(=O)c2cc(Cl)ccc2Cl)CC(C)(C)N1	SW480 rereplic 9.2µM
Cc1ccc(C(=O)CSc2nnc3ccccn23)c(C)c1	RORg inh inconclusive, ELG1 repair inh inconclusive
COc1ccccc1CNC(=O)Cn1nc(C(F)(F)F)cc1C	none (no result: RORg inh, VP16 counter)
O=C(NC(=S)Nc1ccc(N2CCOCC2)cc1)c1cccc(Cl)c1Cl	RORg inh 3.2µM, VP16 counter 5µM
NS(=O)(=O)c1ccc(CCNC(=O)C2CC(=O)N(Cc3ccccc3Cl)C2)cc1 (centres undefined)	none (no result: RORg inh, VP16 counter)
O=C(O)C(=O)/C(=C\c1cccc2ccccc12)c1ccc2ccccc2n1	MCF10A rereplic 16µM, SW480 rereplic inconclusive
O=C(c1ccc(Oc2ccccc2)cc1)C1CCCN(C(=O)c2cnccn2)C1 (centres undefined)	ELG1 repair inh 21µM
c1cncc(-c2nc(NCC3CCCO3)c3ccccc3n2)c1 (centres undefined)	ELG1 repair inh 23µM
CCOc1ccc(NC(=O)CN2CCN(C(=O)C3CCCO3)CC2)cc1 (centres undefined)	none
CC(C)(C)OC(=O)NCc1ccc(NC(=O)c2nc[nH]c2C(=O)NCCN(CCNC(=O)c2[nH]cnc2C(=O)Nc2ccc(CNC(=O)OC(C)(C)C)cc2)CCNC(=O)c2[nH]cnc2C(=O)Nc2ccc(CNC(=O)OC(C)(C)C)cc2)cc1	none (no result: RORg inh, VP16 counter)
O=C(Oc1c(-c2ccccc2)c(=O)n2c3c(cccc13)CC2)c1ccc(F)cc1	ELG1 repair inh inconclusive, MCF10A rereplic 26µM
CS(=O)(=O)Nc1cccc(-c2ccc3ncnc(Nc4ccccc4)c3c2)c1	RORg inh inconclusive (no result: ELG1 repair inh, MCF10A rereplic, SW480 rereplic)
CCOc1ccc(Nc2nc3ccccc3c(=O)s2)cc1	RORg inh 3.98µM, VP16 counter inconclusive
C/C(=N\NC(=O)Cc1c(Cl)cccc1Cl)c1cccnc1	none
Cc1occc1C(=O)NNC(=O)Nc1ccc([N+](=O)[O-])cc1	none
COc1ccc(/C=C2\Sc3ccc(C(=O)NC4CC4)cc3N(C)C2=O)cc1OC	ELG1 repair inh 12µM, MCF10A rereplic inconclusive
Oc1ccc(Br)cc1-c1cc(-c2ccco2)[nH]n1	RORg inh 13µM, VP16 counter 16µM
COc1cc(C(=O)NNC(=O)c2cccn2C)cc(OC)c1OC	none (no result: RORg inh, VP16 counter)
